Assay results reported in PubChem BioAssay (NCI).
The panel holds about 83,000 compounds, 20% with a hit somewhere; the sample as a whole holds those more often.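 Step 1: grow cells in 96-well plates. Step 2: add test compound at a single concentration. Step 3: incubate 48 h. Step 4: record percent growth.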 Unmarked numbers belong to inactive results. The source made the active and inactive calls.

Each compound was assayed on MOLT-4 leukemia (assay: NCI-60 one-dose screen, 48 h (100 = growth as untreated, 0 = no growth, -100 = all killed)). Settings: 10 µM unless noted.
Protocol: Growth inhibition of the MOLT-4 human tumor cell line is measured as a screen for anti-cancer activity. Cells are grown in 96 well plates and exposed to the test compound for 48 hours. Compounds are tested at a single concentration, which is 10^-5 M for most compounds. The reported endpoint is percent growth (GI% or GIPRCNT), where numbers from 0 - 100% represent growth inhibition, and numbers from -100% - 0 represent cell death. For example, a value of 40 represents 60% growth inhibition. A value of 0 means no net growth occurred over the course of the experiment. A value of -40 indicates 40% of cells at the beginning of the experiment died by the end of the experiment. A value of -100 means all cells are dead at the end of the experiment.
NCI-60 Human Tumor Cell Lines Screen was performed using the standard one-dose NCI protocol, which is described in more detail at https://dtp.cancer.gov/discovery_development/nci-60/default.htm.
Compounds with GIPRCNT values below 10 were considered active. Activity score was based on GIPRCNT using the following formula: […]
Score is 0 for GIPRCNT values of 100 or above, 50 for GIPRCNT values of 0, and 100 for GIPRCNT values of -100.
`C=C1CC[C@H](C(C)C)[C@@H]2[C@H]1[C@H]1CC(=C)[C@@H](O)CC[C@@](C)(O)[C@@H]2O1` showed a growth of 119%. Compound `O=C1/C(=C/c2ccc(F)cc2)Sc2c(Br)cccc21` has a growth of 81.5%. Compound `Cc1ccccc1C(=O)NN` has a growth of 92.3%. For `Nc1nc(-c2cccc3ccccc23)cc2ccccc12`, the growth was -3.33% (active). `CN(C)c1ccc(/C=N\Nc2cc(=O)[nH]c3ccc(Cl)cc23)cc1` showed a growth of 87.1%. With `Cc1ccc(-c2nc(N3CCN(C(=O)c4ccc(OC(F)(F)F)cc4)CC3)c3ccccc3n2)cc1` the growth was 56.8%. `CCCCCCCCCCCCCCCCCCOc1ccccc1CCCOP(=O)(O)OCC[N+](C)(C)C` gave a growth of 33.7%. For `CCCCOc1nc2c(C)cccc2cc1-c1cc(-c2ccc(Cl)cc2)nc(-c2ccc(Cl)cc2)c1`, the growth was 103%. `CN(C)CC#Cc1ccc2ncc(C#N)c(Nc3ccc(F)c(Cl)c3)c2c1` gave a growth of 53.7%. `CC(C)c1cc(C(C)C)c(S(=O)(=O)Oc2ccc(NC(=O)c3ccc(Cl)cc3)cc2)c(C(C)C)c1` showed a growth of 17.6%. Work on `Cc1ccc(-c2cnc3sc(C(=O)NCCc4ccccc4)c(C)n23)cc1` yielded a growth of 87%. With `N#CC1=C(N)Oc2c(sc3c(Br)cccc23)C1c1ccc([N+](=O)[O-])cc1` (stereo not given) the growth was 5.93% (active). With `Cc1ccc(-c2nc(N3CCN(CC(=O)Nc4ccc(Cl)c(C(F)(F)F)c4)CC3)c3ccccc3n2)cc1` the growth was 62.6%. `NC1CCN(c2nc(Nc3cccc(C(F)(F)F)c3)c3c(=O)[nH]ccc3n2)CC1` was tested, and the growth was -37.9% (active). `COc1ccc(-c2cnc3ccccc3n2)cc1` gave a growth of 103%. `O=C1/C(=C/c2ccccc2[N+](=O)[O-])Oc2ccc(O)c(O)c21` showed a growth of 18.1%. For `Cc1ccc(S(=O)(=O)N/N=C/C2(c3ccccc3)CC2)cc1`, the growth was 90.5%. With `CCCCOc1nc2ccc(OC)cc2cc1-c1cc(-c2ccc(Cl)cc2)nc(-c2ccc(Cl)cc2)c1` the growth was 113%. With `O=c1c2cc(F)ccc2sc2c(N3CCNCC3)nc3ccccc3c12` the growth was -33.5% (active). `Cc1ccc(-c2nc3c(c(-c4ccccc4)nn3-c3ccccc3)c(-c3ccc(O)cc3)c2C#N)cc1` gave a growth of 40.5%. Work on `COc1cc(C(=O)/C=C/c2c(Cl)nc3sccn23)cc(OC)c1OC` yielded a growth of 74%. For `CCCCn1c(=O)c(-c2cc(-c3ccc(Cl)cc3)nc(-c3ccc(Cl)cc3)c2)cc2cc(Cl)ccc21`, the growth was 104%. With `COc1cc(/C=C/c2c(C(C)=O)c(C)nc3ccccc23)cc(OC)c1OC` the growth was 33.6%. `O=C(Cc1ccc(F)c(Cl)c1)Nc1cc(C2(C(F)(F)F)CC2)nn1CC1CCCCC1` showed a growth of 11.7%. `CCN(CC)c1ccc(C2=NN(C(C)=O)C(c3cc(OC)c(OC)c(OC)c3)C2)cc1` (stereo not given) was tested, and the growth was 5.57% (active). For `C=C(C)[C@@H]1CC[C@]2(N=C=O)CC[C@]3(C)[C@H](CC[C@@H]4[C@@]5(C)Cc6c([nH]c7ccccc67)C(C)(C)[C@@H]5CC[C@]43C)[C@@H]12`, the growth was 61.4%. `CC(C)(C)NC(=O)C(OC(=O)c1cccc(Cl)c1)c1ccc(Cl)cc1` (stereo not given) was tested, and the growth was 107%. With `COc1c(C2CC(=O)Nc3c2c(C)nn3-c2nc3ccccc3[nH]2)cc2c(c1OC)OCO2` (stereo not given) the growth was -12.7% (active). `N/C(=N\c1nc2ccccc2s1)NC(=O)Nc1cccc2ccccc12` gave a growth of 19.9%. For `O=C(Nc1ccc(Cl)cc1F)c1cc(Cl)ccc1O`, the growth was -42.4% (active). With `O=CN(SSN(C=O)C1CCCCC1)C1CCCCC1` the growth was 65.2%. In the case of `O=C(Oc1cccc2ccccc12)Oc1cccc2ccccc12`, the growth is reported as 93.2%. In the case of `COc1ccc(-c2cc(-c3ccc(Cl)cc3)c(C#N)c(=O)n2CCCCCC(=O)Nc2ccccc2N)cc1`, the growth is reported as 35.2%. `COc1cc(C2CC(c3ccc(N(C)C)cc3)=NN2C(C)=O)cc(OC)c1OC` (stereo not given) showed a growth of 11.6%. Work on `Cc1cccc2c3c(sc12)C(c1ccc(Cl)cc1)C(C#N)=C(/N=C/c1ccc(Cl)cc1)O3` (stereo not given) yielded a growth of 14.2%. `S=c1nc(-c2ccccc2)oc(=NC2CCCCC2)n1C1CCCCC1` was tested, and the growth was 0.447% (active). In the case of `CN(C)CCS(=O)(=O)Nc1cc(-c2ccc3ncc(C#N)c(Nc4ccc(F)c(Cl)c4)c3c2)cnc1Cl`, the growth is reported as -25.9% (active). In the case of `NCCCNc1nc2ccccc2c2c(=O)c3cc(C(F)(F)F)ccc3sc12`, the growth is reported as -20.1% (active). Work on `CCOC(=O)NCCc1ccccc1` yielded a growth of 90.1%. Compound `CCCCNC(=O)Oc1ccc(/C(=C(\C)c2ccc(Cl)cc2)c2ccc(OCCN3CCCCC3)cc2)cc1` has a growth of 65.5%.
